Compound activity from PubChem BioAssay.
This is a sample that favours compounds with a hit; in the whole collection about 10% have one here.
Lamin A splicing: modulators of lamin A splicing; HeLa LMNA splicing GFP/RFP minigene ratio, 48 h; Potency, µM (titrated, usually from 46.1 µM), for inactives: at the top dose ratio change, negative = inhibition, actives largely listed as inhibitors; actives 0.01% (n = 200,000); AID 1487; active = well fitted inhibition curve with a large enough effect in the signal ratio, with a control signal flat, not every such curve was filed as active; inconclusive = small, poorly fitted or top-dose-only effect, or effect the other way, or a change in a side signal; the % refers to the signal ratio; also: potency is read from the fitted curve at half-maximal effect
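S3 HeLa cells stably expressing lamin A-EGFP splicing minigene plus DsRed2, 600 cells/well, 48 h compound exposure at 37C. Laser-scanning cytometry; analysed as GFP (500-530 nm)/RFP (575-640 nm) total intensity ratio; 0.5% DMSO vehicle.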
HPGD inh: HPGD (human) dehydrogenase inhibition; P15428; Potency, µM, for the others: at the highest dose activity change, negative = inhibition, hits mostly inhibitors; purified HPGD, NADH fluorescence kinetic, PGE2 substrate; actives 4.3% (n = 150,000); also: potency is read from the fitted curve at half-maximal effect
Target sequence (P15428 whole entry, looked up): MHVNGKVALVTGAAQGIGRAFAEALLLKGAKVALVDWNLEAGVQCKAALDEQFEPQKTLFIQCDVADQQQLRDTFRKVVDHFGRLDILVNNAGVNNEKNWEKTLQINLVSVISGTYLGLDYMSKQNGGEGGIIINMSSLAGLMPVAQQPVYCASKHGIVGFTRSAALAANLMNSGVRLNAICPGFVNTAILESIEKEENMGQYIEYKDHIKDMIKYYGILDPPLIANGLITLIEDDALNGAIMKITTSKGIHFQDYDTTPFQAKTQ
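20 nM HPGD preincubated 15 min at room temperature with compound in 50 mM Tris-HCl pH 8, 0.01% Tween 20. Started with 1 mM NAD+ and 30 uM prostaglandin E2; NADH fluorescence (360/450 nm) read 5 times over 30-s intervals, last minus first.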
ALDH1A1 block: ALDH1A1 (human) enzyme inhibition | Purified ALDH1A1, NADH fluorescence, propionaldehyde substrate | Potency, µM (doses to about 75.3 µM), for inactives: top-dose activity, negative = inhibition, hits mostly inhibitors | actives 7.3% (n = 220,000);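 also: potency is read from the fitted curve at half-maximal effect; plate controls were no enzyme wells and a reference inhibitor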
Target sequence (P00352 whole entry, looked up): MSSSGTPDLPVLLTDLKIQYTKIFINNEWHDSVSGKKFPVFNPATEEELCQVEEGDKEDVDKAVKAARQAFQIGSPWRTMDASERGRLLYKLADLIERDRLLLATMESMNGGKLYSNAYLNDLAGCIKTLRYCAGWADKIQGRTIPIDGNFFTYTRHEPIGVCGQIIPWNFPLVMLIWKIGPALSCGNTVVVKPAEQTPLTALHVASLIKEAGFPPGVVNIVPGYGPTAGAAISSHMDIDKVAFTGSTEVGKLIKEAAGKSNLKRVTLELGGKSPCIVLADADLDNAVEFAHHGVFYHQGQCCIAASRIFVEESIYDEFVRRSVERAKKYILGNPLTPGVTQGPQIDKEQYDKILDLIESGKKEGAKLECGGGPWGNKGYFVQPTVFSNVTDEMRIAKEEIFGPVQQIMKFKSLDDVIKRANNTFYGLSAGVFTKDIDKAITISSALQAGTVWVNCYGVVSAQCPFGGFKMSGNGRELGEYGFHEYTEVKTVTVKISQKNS
PNC inhibitor: perinucleolar compartment assembly inhibition | PC3M PTB-GFP, PNC prevalence imaging, 16 h; active compounds read low | activity change (PNC), negative = inhibition, % at 10 µM | actives 3.1% (n = 140,000) | AID 2417;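 active = readout at or below -70, meaning at least 70% loss of cells showing the perinucleolar compartment, a nuclear body marking cancer cells; inconclusive = readout between -30 and a set limit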;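 also: plate controls were DMSO wells for no effect and camptothecin positive control wells for full effect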
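Read-out is percentage of cells bearing a perinucleolar compartment, from automated 20x imaging of fixed, Hoechst-stained PC3M PTB-GFP cells. Cells were seeded 4 h, then exposed 16 h to compound (23 nl of library stock) in duplicate plates.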
ALOX12 inhib: 12-hLO (ALOX12) enzyme inhibition; P18054; purified 12-hLO, xylenol orange hydroperoxide absorbance; Potency, µM (doses to about 57.1 µM), inactives show top-dose activity change, negative = inhibition, most hits filed as inhibitors; actives 0.12% (n = 150,000); AID 1452; active = well fitted inhibition curve with a large enough effect; inconclusive = small, poorly fitted or top-dose-only effect; also: potency is read from the fitted curve at half-maximal effect; nearly all actives have a fitted effect of over 55% in size
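Purified human 12hLO (150 nM final) was preincubated with compounds for 15 min at room temperature in 25 mM Hepes pH 7.0, 0.01% Triton X-100, then reacted with 40 uM arachidonic acid for 30 min. Hydroperoxide was detected with ferrous iron/xylenol orange.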
* marks the source's active call; other numbers are inactive results; [ ] = remark or other dose. Unless noted, calls follow the shape of the dose curve; as a rule, active = well fitted inhibition curve with a large enough effect (not every such curve was filed as active); inconclusive = small, poorly fitted or top-dose-only effect, or another doubt; inactive = no such curve, though single readings can be large or run the other way. Unless noted, % is scaled to controls: 0 for no effect and ±100 for the full control effect.

What do the screens show for `Cc1nn2c(N)c(C#N)cnc2c1-c1ccccc1`?
Lamin A splicing: -5%; HPGD inh: -4%; ALDH1A1 block: -2%; PNC inhibitor: -82*; ALOX12 inhib: -5%

What do the screens show for `O=c1[nH]c(CSc2nc(-c3ccc(F)cc3)cs2)nc2ccccc12`?
Lamin A splicing: -2%; HPGD inh: -3%; ALDH1A1 block: 13%; PNC inhibitor: -116*; ALOX12 inhib: 1%

How did O=C(CSc1nnc(CNC(=O)c2ccccc2F)o1)Nc1ccc2c(c1)OCCO2 do in these assays?
Lamin A splicing: 3%; HPGD inh: -9%; ALDH1A1 block: 10µM*; PNC inhibitor: 9; ALOX12 inhib: 2%

What do the screens show for `CC1CCCC/C1=N\NS(=O)(=O)c1ccc(Br)cc1` (stereo unspecified)?
Lamin A splicing: -2%; HPGD inh: 1%; ALDH1A1 block: 4.5µM*; PNC inhibitor: 25; ALOX12 inhib: -13%

What do the screens show for `CNC(=O)[C@H](C)[C@H]1C[C@]1(C)[C@H](NC(=O)OCc1ccccc1)c1ccccc1`?
HPGD inh: -11%; ALDH1A1 block: 7.9µM*; ALOX12 inhib: -2%

What do the screens show for `Cc1oc2c(c1C(=O)Nc1ccccc1Br)C1=NCCN1C=N2`?
Lamin A splicing: 9%[46 µM]

Results for CCOc1ccc(C2/C(=C(\O)c3ccc(OC)c(OC)c3)C(=O)C(=O)N2c2cc(C)on2)cc1OC (stereo unspecified) ?
Lamin A splicing: 11%; HPGD inh: -13%; ALDH1A1 block: -3%; PNC inhibitor: 9; ALOX12 inhib: 10%

Results for COc1ccc(C(=O)/C=C/c2cc(OC)c(O)c(OC)c2)c(F)c1 ?
Lamin A splicing: inconclusive; HPGD inh: 14µM*; ALDH1A1 block: inconclusive; PNC inhibitor: 4; ALOX12 inhib: inconclusive

How did C=CCc1cccc(C2C(C)CCC3C(=O)N4C(Cc5c([nH]c6ccccc56)C4c4cc(OC)c(OC)c(OC)c4)C(=O)N32)c1 (stereo unspecified) do in these assays?
ALDH1A1 block: 9%[13.5 µM]

Results for CS(=O)(=O)N1CCCC(C(=O)NCc2ccccn2)C1 (stereo unspecified) ?
Lamin A splicing: 7%; HPGD inh: -2%; ALDH1A1 block: -13%; PNC inhibitor: -110*; ALOX12 inhib: 2%

How did COc1ccc(C(=O)CCC(=O)Nc2cccc(Cl)c2)cc1 do in these assays?
ALDH1A1 block: 11%

Results for CCOC(=O)c1sc(NC(=O)CCN2CCN(CC)CC2)c(C(=O)OCC)c1C ?
Lamin A splicing: inconclusive; ALDH1A1 block: 10µM*

Results for CC(=O)NC(=S)Nc1ccc(N2CCOCC2)c(S(=O)(=O)Nc2cc(Cl)ccc2Cl)c1 ?
Lamin A splicing: -16%[46 µM]; ALDH1A1 block: 0.35µM*

What do the screens show for `Cc1ccc(NC(=O)C(=O)NCC(c2cccnc2)N2CCN(Cc3ccccc3)CC2)cc1C` (stereo unspecified)?
Lamin A splicing: 3%[46 µM]

What do the screens show for `NS(=O)(=O)c1cccc2c1c([N+](=O)[O-])cc1[nH]c(=O)c(=O)[nH]c12`?
HPGD inh: 16µM*; ALDH1A1 block: -3%; ALOX12 inhib: -9%

What do the screens show for `O=C(O)c1ccccc1C(=O)c1cccs1`?
Lamin A splicing: inconclusive; HPGD inh: -10%; ALDH1A1 block: 5%; PNC inhibitor: inconclusive; ALOX12 inhib: -7%

How did COc1ccc(Cl)cc1NC(=O)N1CCC(CN2CCc3ccccc3C2)CC1 do in these assays?
Lamin A splicing: 0%[46 µM]

How did COC(=O)Cc1ccc(NC(=S)N2CCN(c3ccc(F)cc3)CC2)cc1 do in these assays?
Lamin A splicing: -25%; HPGD inh: -3%; ALDH1A1 block: -10%; PNC inhibitor: -96*; ALOX12 inhib: -1%

How did CC(=O)OCC(=O)c1c[nH]c2ccccc12 do in these assays?
Lamin A splicing: inconclusive; ALDH1A1 block: -8%

Results for O=C(NCCOc1nc(N2CCOCC2)nc(N2CCOCC2)n1)Nc1ccccc1 ?
Lamin A splicing: -4%; HPGD inh: -8%; ALDH1A1 block: 4%; PNC inhibitor: -6; ALOX12 inhib: -12%

How did CCNc1ncc2nc(-c3ccc(Cl)cc3)c(=O)n(Cc3cccc(OC)c3)c2n1 do in these assays?
Lamin A splicing: inconclusive; ALDH1A1 block: 2%

What do the screens show for `COCC(C)n1c(-c2ccc3c(c2)NC(=O)CO3)csc1=Nc1ccc(OC(F)F)cc1` (stereo unspecified)?
Lamin A splicing: inconclusive; HPGD inh: -23%; ALDH1A1 block: inconclusive; PNC inhibitor: 15; ALOX12 inhib: -16%

How did O=c1c(-c2ccco2)[n+]([O-])c2ccccc2n1OCc1ccccc1 do in these assays?
Lamin A splicing: -3%; HPGD inh: inconclusive; ALDH1A1 block: 22µM*; PNC inhibitor: 10; ALOX12 inhib: -18%

How did Cc1cc(C)c2cc(C(c3nnnn3C3CCCC3)N3CCOCC3)c(=O)[nH]c2c1 (stereo unspecified) do in these assays?
Lamin A splicing: 13%; HPGD inh: inconclusive; ALDH1A1 block: 14µM*; PNC inhibitor: -6; ALOX12 inhib: 3%

How did CCOc1ccc(N2C(=O)CC(Sc3ccccc3C(=O)O)C2=O)c([N+](=O)[O-])c1 (stereo unspecified) do in these assays?
Lamin A splicing: -10%[46 µM]; ALDH1A1 block: 1µM*

How did COc1ccc(-n2c(SC(C)C(=O)Nc3ncc(Cl)cc3Cl)nc3ccccc32)cc1 (stereo unspecified) do in these assays?
Lamin A splicing: inconclusive; HPGD inh: -24%; ALDH1A1 block: inconclusive; PNC inhibitor: -111*; ALOX12 inhib: -2%

Results for Cc1nc(N2CCCCC2)sc1C(=O)c1ccc(SCCO)c([N+](=O)[O-])c1 ?
ALDH1A1 block: 13µM*

What do the screens show for `O=C(NCc1ccc2c(c1)OCO2)O[C@@H]1C(=O)c2cc(Br)ccc2O[C@H]1c1ccc2c(c1)OCO2`?
HPGD inh: -10%; ALDH1A1 block: -4%

What do the screens show for `CC1(C#CC[N+]2(C)CCCCC2)CCC2C(O1)c1ccccc1OC2(C)C` (stereo unspecified)?
Lamin A splicing: 15%[46 µM]; ALDH1A1 block: 32µM*

How did CCOC(=O)c1c(NC(=O)COc2cccc3c2CCN(C)C3=O)sc2c1CCC2 do in these assays?
Lamin A splicing: inconclusive; HPGD inh: inconclusive; ALDH1A1 block: 20µM*; PNC inhibitor: inconclusive; ALOX12 inhib: -5%

How did CCC(C)C(NC)C(=O)O (stereo unspecified) do in these assays?
Lamin A splicing: -4%; HPGD inh: 3%; ALDH1A1 block: 4%; ALOX12 inhib: 1%

What do the screens show for `CC#CCN1c2ccccc2[C@]23C[C@@H](C(=O)OC)N(C(=O)COCc4ccccc4)C2=NC(C(=O)OC)=C(C(=O)OC)[C@H]13`?
Lamin A splicing: -5%[9.22 µM]; HPGD inh: 4%; ALDH1A1 block: 10%[13.5 µM]; ALOX12 inhib: 4%[11.4 µM]

How did CC(C)(C)OC(=O)N1CCC(c2cc(=O)n3[nH]c(-c4ccc(Cl)cc4)cc3n2)CC1 do in these assays?
Lamin A splicing: -2%; HPGD inh: -14%; ALDH1A1 block: 7%; PNC inhibitor: -84*; ALOX12 inhib: 3%

How did Cc1[nH][nH]c(=O)c1C(c1c(C)[nH][nH]c1=O)c1cn(Cc2ccc(F)cc2)c2ccccc12 do in these assays?
Lamin A splicing: -8%; HPGD inh: -6%; ALDH1A1 block: 1.4µM*; PNC inhibitor: -29; ALOX12 inhib: 0%

How did Cc1[nH]c2ccccc2c1/C=N/NC(=O)c1cc(-c2cccs2)[nH]n1 do in these assays?
Lamin A splicing: -19%; HPGD inh: -22%; ALDH1A1 block: -3%; PNC inhibitor: 10; ALOX12 inhib: 0%
